The values that follow come from PubChem BioAssay (NCATS).

Records with an inconclusive call do not appear. Entries that show only a call come without a potency. Unmarked numbers belong to inactive results. Active and inactive are the calls of the source. Calls come from the whole dose curve; as a rule, active = well fitted curve in the direction sought with a large enough effect; inconclusive = small, poorly fitted or top-dose-only effect, or another doubt; inactive = no such curve, though single readings can be large; an effect the other way counts as inactive or inconclusive.

The first assay has as its system HEK293T. Nature of the assay: qHTS assay to identify novel small-molecules to repurpose for Merkel cell carcinoma treatment (AID 1296009). Note: nearly all actives have a fitted effect of over 60% in size. Conditions: MCC and control cell lines, CellTiter-Glo viability, 72 h; series mostly up to 44.8 µM. The procedure, abridged:
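Dose-response viability screen; 72 hr exposure at 37 degree celsius; CellTiter-Glo added, 10 min room temperature, luminescence read; RLUs scaled between no-cell and DMSO wells.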
For orientation: qHTS replaces the single test concentration by a dilution series.
Take `CC1CC(O)CC(C)(C)C1(O)CCO` (centres undefined): the Potency result was “inactive”.

As to `CCCOc1ccn2c(C(C)=O)cc(-c3ccccc3S(C)(=O)=O)c2c1`, the Potency entry was “inactive”.

As to `O=C(COc1ccc(Cl)cc1)NC1CCC(NC(=O)COc2ccc(Cl)cc2)CC1` (centres undefined), the Potency result was “inactive”.

On to `CCCCCCc1cccc(NC(=O)[C@H](N)CCP(=O)(O)O)c1`, for which the outcome is “inactive [at 9.27 µM]”.

As to `NC(=O)c1cccc(-c2cc(O)cc(OC(=O)NC3CCCCC3)c2)c1`, the Potency entry is “inactive”.

For the compound `COC(=O)C1C(CC(C)=O)C=CC(O)C12Oc1cc(C)cc(O)c1C2=O` (centres undefined), the Potency entry was “inactive”.

For the compound `Cc1cc(C)cc(NC(=O)Cc2ccc(OC(C)(C)C(=O)O)cc2)c1`, the Potency result is “inactive”.

As for `C[C@@H]1CC[C@]2(C)C(C[C@@H](O)[C@H](O)[C@]23CO3)[C@@]1(C)CCc1ccoc1` (some centres undefined), the Potency entry is “inactive”.

For the compound `CCC(C)/C=C(C)/C=C/C1=CC2=C(Cl)C(=O)C(C)(OC(C)=O)C(=O)C2=CN1C1CCCCN(C(CCC(N)=O)C(=O)O)C1=O` (centres undefined), the Potency entry was “inactive”.

With `CC1(C)CC[C@]2(C(=O)O)CC[C@]3(C)C(=CCC4[C@@]5(C)CCC(O[C@@H]6OC[C@H](O)[C@H](O)[C@H]6O[C@@H]6O[C@H](CO)[C@@H](O)[C@H](O)[C@H]6O)[C@@](C)(CO)C5CC[C@]43C)[C@@H]2C1` (some centres undefined), the Potency result is “inactive”.

On to `Cc1cccc(-c2[nH]c(CNc3ccccc3F)nc2-c2ccc3ncnn3c2)n1`, for which the Potency entry is “inactive”.

Regarding `CCc1cc2c(=O)c(-c3nc4ccccc4s3)coc2c(CN2CCCCC2)c1O`, the Potency result was “inactive”.

The subject of another assay is C33A. Nature of the assay: Primary qHTS to identify gynecologic anti-cancer compounds using libraries of approved drugs and bioactive compounds (AID 1345084). Note: nearly all actives have a fitted effect of over 55% in size. Conditions: Gynecologic cancer cell panel viability, ATPlite luminescence, 48 h; series mostly up to 57.5 µM. The procedure, abridged: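 Cells, 1,000 per well, plated 16 h, then exposed 48 h at 37 C to compounds. Viability by ATPlite luminescence after 15 min at room temperature.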
As for `CC1=CC(=O)C2C(C)(C)CCCC2(C)C12CCC1(COC(=O)C1)O2` (centres undefined), the Potency result is “inactive”.

`CCOc1ccc(C(Nc2ccccn2)c2ccc3ccc(C)nc3c2O)cc1C` (centres undefined): the Potency entry was “inactive”.

Consider `C/C=C/C=C/C=C/C(=O)O[C@@H]1C=C(CO)C(O)(C(=O)O)[C@@]2(C)CCCC(C)(C)[C@H]12` (some centres undefined), for which the Potency result was “inactive”.

With `CC(=O)O[C@@H]1[C@H](O[C@@H]2OC[C@](O)(CO)[C@H]2O)[C@@H](O[C@@H]2O[C@@H](C)[C@H](O)[C@@H](O)[C@H]2O)[C@H](OC(=O)[C@]23CCC(C)(C)C[C@H]2C2=CCC4[C@@]5(C)C[C@H](O)[C@H](O[C@@H]6O[C@H](C(=O)O)[C@@H](O)[C@H](O)[C@H]6O)[C@@](C)(C(=O)O)C5CC[C@@]4(C)[C@]2(C)CC3)O[C@@H]1C` (some centres undefined), the activity change, negative = cytotoxicity was -3.02% [at 11.6 µM].

In the case of `COc1ccc(/C=C/C(=O)O[C@@H]2[C@@H](O)[C@H](C)O[C@@H](OC3C4C=COC(O[C@@H]5O[C@H](CO)[C@@H](O)[C@H](O)[C@H]5O)C4C4(CO)OC34)[C@@H]2O)cc1OC` (some centres undefined), the Potency result was “inactive”.

Take `COc1cc(C/C(=C/NC(C)=O)N(CC(=O)Cc2ccccc2)C(C)=O)cc2c1OCO2`: the Potency result is “inactive”.

Regarding `C[C@@H]1O[C@@H](O[C@H]2[C@H](O[C@H]3[C@H](O[C@H]4CC[C@@]5(C)C(CC[C@]6(C)C5CC=C5[C@@H]7CC(C)(C(=O)O)C[C@@H](O)[C@]7(C)CC[C@]56C)[C@@]4(C)CO)O[C@H](C(=O)O)[C@@H](O)[C@@H]3O)O[C@H](CO)[C@H](O)[C@@H]2O)[C@H](O)[C@H](O)[C@H]1O` (some centres undefined), the activity change, negative = cytotoxicity is 4.66% [at 11.6 µM].

Consider `CC(C)CC(=O)O[C@@H]1OC=C(CO[C@@H]2O[C@H](CO[C@@H]3O[C@H](CO)[C@@H](O)[C@H](O)[C@H]3O)[C@@H](O)[C@H](O)[C@H]2O)[C@H]2C[C@H](O)[C@@H](CO)[C@@H]12`, for which the Potency entry was “inactive”.

For `Cc1nnc(C(C)C)n1C1CC2CCC(C1)N2CCC(NC(=O)C1CCC(F)(F)CC1)c1ccccc1` (centres undefined), the Potency entry is “inactive”.

On to `CC(C)C(C#N)O[C@@H]1O[C@H](CO[C@@H]2OC[C@](O)(CO)[C@H]2O)[C@@H](O)[C@H](O)[C@H]1O` (some centres undefined), for which the Potency result was “inactive”.

Take `CC(C)[C@H]1CCC(CO)=C[C@@H]1/C=C(\CO)C(=O)O`: the Potency entry is “inactive”.

Regarding `COc1cc(/C=C/C(=O)OC[C@H]2O[C@H](O[C@]3(CO)O[C@H](CO)[C@@H](O)[C@@H]3O)[C@H](O)[C@@H](O)[C@@H]2O)cc(OC)c1O`, the Potency result was “inactive”.

`CC(=O)N1c2ccccc2C2(O)CC3C(=O)NC(CC(C)C)C(=O)N3C12` (centres undefined): the Potency entry is “inactive”.

Turning to `O=C(/C=C/c1ccc(O)cc1)OCC1=CC2OC(=O)C3=CO[C@@H](O[C@@H]4O[C@H](CO)[C@@H](O)[C@H](O)[C@H]4O)[C@H]1[C@@H]32` (some centres undefined), the Potency result is “inactive”.

For `CC1CCC2C(C(=O)O)=CC3C(O)C(C)(C)CC123` (centres undefined), the Potency entry was “inactive”.

For the compound `COc1cc(/C=C/C(=O)OC2[C@H](O)CC(O)(C(=O)O)C[C@H]2O)ccc1O` (some centres undefined), the Potency result is “inactive”.

Regarding `COC(=O)C[C@@H]1C(C(=O)O)=CO[C@@H](O[C@@H]2O[C@H](CO)[C@@H](O)[C@H](O)[C@H]2O)/C1=C\COC(=O)/C=C\c1ccccc1`, the Potency entry is “inactive”.
